The sample as a whole holds a higher share of hits than the screen did.
TbPYK inhibitor – qHTS of Trypanosoma Brucei Inhibitors | Potency, µM (series often up to 76.8 µM), without a hit: top-dose activity, negative = inhibition, actives largely listed as inhibitors | TbPYK enzyme, Kinase-Glo Plus ATP luminescence, 45 min | pyruvate kinase (Trypanosoma brucei), Q57TT1 | actives 0.12% (n = 410,000); further: potency means the concentration at half of the fitted maximal effect; on the % scale 0 is the no-effect control and ±100 the full control effect; nearly all actives have a fitted effect of over 50% in size
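Luminescence from Kinase-Glo Plus, added after a 45-minute room-temperature reaction, served as the end-point read-out. The enzyme and substrate were preincubated with compound before ADP (130 uM final) initiated turnover. Concentration-effect curves came from normalized qHTS data.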
Giardia FBPA inh – qHTS Assay for Inhibitors of Fructose-1,6-bisphosphate Aldolase from Giardia Lamblia; A8B2U2; purified Giardia FBPA; Potency, µM (doses to about 59.6 µM), for inactives: at the top dose activity, negative = inhibition, usual class: inhibitors; actives 0.71% (n = 290,000); AID 2451, 2010; further: potency means the concentration at half of the fitted maximal effect; on the % scale 0 is the no-effect control and ±100 the full control effect; nearly all actives have a fitted effect of over 55% in size
Target sequence (A8B2U2 whole entry, looked up): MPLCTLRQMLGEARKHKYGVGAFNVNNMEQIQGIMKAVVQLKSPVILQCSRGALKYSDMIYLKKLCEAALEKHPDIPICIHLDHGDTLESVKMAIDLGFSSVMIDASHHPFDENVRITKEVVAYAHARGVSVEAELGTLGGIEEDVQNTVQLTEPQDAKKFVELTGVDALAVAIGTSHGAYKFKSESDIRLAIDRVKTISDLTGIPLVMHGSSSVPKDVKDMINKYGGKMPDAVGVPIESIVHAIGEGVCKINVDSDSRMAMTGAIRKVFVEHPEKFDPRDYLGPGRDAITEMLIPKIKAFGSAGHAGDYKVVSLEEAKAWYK
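40 nM FBPA preincubated 10 min at RT with compound (up to 57.5 uM final), then substrate plus GAPDH/TPI/NAD/arsenate coupling and diaphorase/resazurin added. Fluorescence read after 20 min at RT, 525/598 nm.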
Shiga toxin inh – A qHTS for Small Molecule Inhibitors of Shiga Toxin. Vero cells, Shiga toxin protein synthesis inhibition reporter. inhibition, % at 38.7 µM. actives 9.2% (n = 290,000); in the data active means inhibition mostly above about 28%, no sharp cut-off; inactive means mostly below about 43%; further: 0% is about no effect
RE007 growth inh – qHTS Assay for Inhibitors of the HIV-1 protein Vpr. S. pombe RE007 Vpr strain, BacTiter-Glo ATP luminescence, 24 h. Potency, µM (doses to about 92.2 µM), for the others: at the top dose activity change, negative = less growth, most hits filed as inhibitors. actives 0.21% (n = 360,000). AID 651644, 2012; active means well fitted falling curve with a large enough effect; inconclusive means small, poorly fitted or top-dose-only effect; inactive means no such curve, though single readings can be large or run the other way; further: potency means the concentration at half of the fitted maximal effect; on the % scale 0 is the no-effect control and ±100 the full control effect; nearly all actives have a fitted effect of over 50% in size
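Fission yeast RE007 carrying one integrated HIV-1 vpr copy, seeded at OD 0.01 in PMG+AL medium with 23 nL pinned compound. Grown 24 h at 30 degrees; viability read by BacTiter-Glo luminescence after 5 min.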
LmPK inhibitor – qHTS Assay for Inhibitors of Leishmania Mexicana Pyruvate Kinase (LmPK); Q27686; purified LmPK, Kinase-Glo ATP luminescence, 1 h; Potency, µM (top dose mostly 57.5 µM), inactives show at the highest dose activity change, negative = inhibition, usual class: inhibitors; actives 0.37% (n = 290,000); AID 1721, 2009; further: potency means the concentration at half of the fitted maximal effect; on the % scale 0 is the no-effect control and ±100 the full control effect
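Kinase-Glo luminescence read after 1 h RT reaction of 0.1 nM LmPK with 0.5 mM PEP and 0.1 mM ADP. Activity scaled between uninhibited and enzyme-free controls.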
Cycloheximide cs – Cycloheximide Counterscreen for Small Molecule Inhibitors of Shiga Toxin | cell reporter, cycloheximide protein synthesis inhibition counterscreen | max response, % | actives 12% (n = 300,000); in the data active means max response mostly above about 13%, no sharp cut-off; inactive means mostly below about 14%; further: read at 38.3 µM for the half of the compounds with a filed dose; 0% is about no effect
Starred values were filed as active, the others as inactive; [ ] = dose if it differs, or a comment. Unless noted, the call rests on the fitted dose curve; in most records, active means well fitted curve in the direction sought with a large enough effect; inconclusive means small, poorly fitted or top-dose-only effect, or another doubt; inactive means no such curve, though single readings can be large; an effect the other way counts as inactive or inconclusive.

Results for N=C(N)SCc1nc2ccccc2c(=O)n1-c1ccccc1Cl ?
TbPYK inhibitor: -2%; Giardia FBPA inh: -9%; Shiga toxin inh: 81*; RE007 growth inh: 6%; LmPK inhibitor: -2%; Cycloheximide cs: 50*

What do the screens show for `COC(=O)C1(C(=O)OC)C[C@@H]2CON=C2[C@H]1c1ccccc1`?
Giardia FBPA inh: -3%

How did O=[N+]([O-])c1cccc(-c2csc(N/N=C/c3cccc(O)c3)n2)c1 do in these assays?
TbPYK inhibitor: 3%; Giardia FBPA inh: -21%; Shiga toxin inh: 105*; RE007 growth inh: -20%; LmPK inhibitor: -4%; Cycloheximide cs: 28*

What do the screens show for `O=C1C(Cl)=C(NCc2cccnc2)C(=O)c2ccccc21`?
TbPYK inhibitor: 3%; Giardia FBPA inh: -19%; Shiga toxin inh: 45*; RE007 growth inh: inconclusive; LmPK inhibitor: 0%; Cycloheximide cs: 22*

How did Cc1ccc(C)c(OCC(=O)Nc2nc3ccc([N+](=O)[O-])cc3s2)c1 do in these assays?
TbPYK inhibitor: 4%; Giardia FBPA inh: 1%; Shiga toxin inh: 4; RE007 growth inh: 4%; LmPK inhibitor: 1%; Cycloheximide cs: -3

How did N#Cc1ccc(C(=O)NCc2ccc3c(c2)CCN3C(=O)c2ccc(F)cc2)cc1 do in these assays?
TbPYK inhibitor: 0%

How did COc1ccc(/C=N/NC(=O)CC(=O)NCc2cccnc2)cc1[N+](=O)[O-] do in these assays?
TbPYK inhibitor: 5%; Giardia FBPA inh: 1%; Shiga toxin inh: -4; RE007 growth inh: -22%; LmPK inhibitor: 3%; Cycloheximide cs: -3

Results for c1ccc(Nc2nnc(SCc3cccc4ccccc34)s2)cc1 ?
TbPYK inhibitor: 3%; Giardia FBPA inh: 0%; Shiga toxin inh: 3; RE007 growth inh: 8%; LmPK inhibitor: 1%; Cycloheximide cs: -1

What do the screens show for `CC1Sc2ccc(S(=O)(=O)N3CCC(C(=O)NCCc4ccccc4)CC3)cc2NC1=O` (centres undefined)?
TbPYK inhibitor: 2%; Shiga toxin inh: 6; RE007 growth inh: 8%; LmPK inhibitor: -3%; Cycloheximide cs: 15*

How did Cc1cccc(NC(=O)CCCc2ccccc2)c1 do in these assays?
TbPYK inhibitor: 7%; Giardia FBPA inh: -4%; Shiga toxin inh: 73*; RE007 growth inh: -12%; LmPK inhibitor: 0%; Cycloheximide cs: 57*

Results for CCc1c(C(=O)N/N=C/c2ccsc2)csc1C ?
TbPYK inhibitor: 1%; Giardia FBPA inh: -9%; Shiga toxin inh: active; RE007 growth inh: 0%; LmPK inhibitor: 0%; Cycloheximide cs: 39*

How did COc1cccc(-c2cn3c(n2)sc2cc(C(=O)NCc4ccccc4F)ccc23)c1 do in these assays?
TbPYK inhibitor: 5%

How did O=C(CSc1nnc2c(n1)[nH]c1ccccc12)OCc1ccccc1 do in these assays?
TbPYK inhibitor: -8%; Giardia FBPA inh: 0%; Shiga toxin inh: -7; RE007 growth inh: 19%; LmPK inhibitor: 8%; Cycloheximide cs: -2

Results for CCc1ccccc1NC(=O)C1CCN(c2nc3ccccc3[nH]2)CC1 ?
TbPYK inhibitor: -6%[15.4 µM]

What do the screens show for `Cc1cc(Cl)ccc1NC(=S)NCCC(c1ccccc1)c1ccccc1`?
TbPYK inhibitor: -5%; Giardia FBPA inh: 1%; Shiga toxin inh: -5; RE007 growth inh: -8%; LmPK inhibitor: 2%; Cycloheximide cs: 11*

Results for O=C1C(Cl)=C(NCC2CCCO2)C(=O)N1CCc1ccccc1 (centres undefined) ?
TbPYK inhibitor: -13%; Giardia FBPA inh: -1%; Shiga toxin inh: 56*; RE007 growth inh: 9%; LmPK inhibitor: 3%; Cycloheximide cs: 57*

Results for CCCCN(CCCC)CCNC(=O)Cn1nc(CC)n2c(cc3sccc32)c1=O ?
TbPYK inhibitor: 4%

What do the screens show for `O=C(/C=C/c1ccccc1)NCCc1ccccc1`?
TbPYK inhibitor: 2%; Giardia FBPA inh: -9%; Shiga toxin inh: 92*; RE007 growth inh: -14%; LmPK inhibitor: 7%; Cycloheximide cs: 46*

Results for Cc1ccc2c(CC(=O)N(Cc3ccc(Cl)cc3)Cc3ccco3)coc2c1 ?
TbPYK inhibitor: 2%

What do the screens show for `Cc1nn(-c2ccccc2)c(Cl)c1C(=O)NCC(=O)O`?
TbPYK inhibitor: 4%; Giardia FBPA inh: 11%; Shiga toxin inh: -23; RE007 growth inh: 1%; LmPK inhibitor: 4%; Cycloheximide cs: -1

Results for CCC(=O)Nc1cc(-c2cccc(C)c2)nn1-c1ccccc1 ?
TbPYK inhibitor: 1%

How did O=C(Nc1ccccc1)Nc1cc(Cl)cc(Cl)c1 do in these assays?
TbPYK inhibitor: 2%; Giardia FBPA inh: 0%; Shiga toxin inh: 39; RE007 growth inh: -13%; LmPK inhibitor: 0%; Cycloheximide cs: 25

Results for CC1(C)CC(=O)C2=C(C1)OC1=C(C(=O)CC(C)(C)C1)C2c1ccc(O)cc1O ?
TbPYK inhibitor: 40µM*; Giardia FBPA inh: -11%; Shiga toxin inh: -15; RE007 growth inh: inconclusive; LmPK inhibitor: 4%; Cycloheximide cs: -10

What do the screens show for `Cc1noc(Cn2c(=O)c3ccccc3n(CC(=O)Nc3ccc(C(C)C)cc3)c2=O)n1`?
TbPYK inhibitor: 2%

How did CC(=O)c1ccc(NC(=O)C(C)Sc2ccccn2)cc1 (centres undefined) do in these assays?
TbPYK inhibitor: 6%; Giardia FBPA inh: -1%; Shiga toxin inh: 77*; RE007 growth inh: -4%; LmPK inhibitor: 2%; Cycloheximide cs: 34*

What do the screens show for `CCc1cccc(NC(=O)CCn2c(=O)c3cccn3c3cccnc32)c1`?
TbPYK inhibitor: 2%

Results for CCOC(=O)c1c(NC(C)=O)sc(/C(C)=N/Nc2ccc(C(=O)O)cc2)c1C ?
TbPYK inhibitor: 10%; Giardia FBPA inh: 0%; Shiga toxin inh: 59*; RE007 growth inh: 13%; LmPK inhibitor: -3%; Cycloheximide cs: 70*

Results for CC(=O)c1cccc(NC(=O)c2noc3c2CCCC3)c1 ?
TbPYK inhibitor: -4%

What do the screens show for `c1cncc(-c2nc(-c3cccs3)cs2)c1`?
TbPYK inhibitor: inconclusive; Giardia FBPA inh: 13%; Shiga toxin inh: 53; RE007 growth inh: -20%; LmPK inhibitor: -2%; Cycloheximide cs: 44*

Results for Cc1c(OCc2ccc(C(=O)O)o2)ccc2c3c(c(=O)oc12)CCC3 ?
TbPYK inhibitor: 0%; Giardia FBPA inh: 20%; Shiga toxin inh: 84*; RE007 growth inh: -4%; LmPK inhibitor: 11%; Cycloheximide cs: 21

What do the screens show for `CC(=O)c1ccc(NC(=O)CCc2c(C)nn(-c3ccc4nncn4n3)c2C)cc1`?
TbPYK inhibitor: 1%
